According to PubChem BioAssay AID1347076 (National Center for Advancing Translational Sciences (NCATS), 2019):
The whole screen tested about 400,000 compounds, of which about 13,000 (3.2%) were called active. Entries that show only a call come without a potency. Roughly 18% stayed inconclusive and do not appear here. Calls come from the whole dose curve; as a rule, active = well fitted cell-killing curve with a large enough effect; inconclusive = small, poorly fitted or top-dose-only effect, or effect the other way; inactive = flat fitted curve, though single readings scatter. This excerpt belongs to a sample that is enriched for actives.

Experiment: qHTS assay for MDR1-selective chemotherapeutics: Primary screen using the drug-selected MDR subline cells KB-V1; note: nearly all actives have a fitted effect of over 60% in size
Settings: KB-V1 MDR cells viability, CellTiter-Glo, 72 h; series mostly up to 46.1 µM
Method in brief: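 qHTS viability screen in drug-selected KB-V1 MDR cells: 72 h compound treatment at 37 degrees C, ATP luminescence end point.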
Potency is the fitted concentration of half-maximal effect.

SMILES	Potency
CCCNC(=O)C1(C)CCN1C(=O)Cc1ccc(-c2ccccc2)cc1 (stereo not drawn)	inactive
COc1cc(C#Cc2ccc3cc(CCCO)oc(=O)c3c2)cc(OC)c1	3.66 µM (active)
CC1(C(=O)NCc2ccccc2)CN(S(C)(=O)=O)CC(=O)N1CC(F)(F)F (stereo not drawn)	inactive
O=C(CNC(=O)c1ccccc1)Oc1ccc([N+](=O)[O-])cc1	inactive
COC(=O)[C@]12CCCCC=C1N(Cc1ccco1)C(=O)[C@H](CC(=O)NCC1CCCCC1)C2	inactive
COCCn1c(C)cc(C(=O)CSc2ncnc3sc4c(c23)CCC4)c1C	inactive
CCN(CC)c1nc(C#N)nc(OC)n1	inactive
O=C(NCc1cccs1)C1CCN(S(=O)(=O)c2ccc3c(c2)OCCO3)CC1	inactive
CCOC(=O)Cn1c(SC)nc2sc3c(c2c1=O)CC(C)(C)OC3	inactive
Cc1c(Nc2cc(N3CCCC(C)C3)c3nonc3c2[N+](=O)[O-])c(=O)n(-c2ccccc2)n1C (stereo not drawn)	inactive
C=Cc1ccc(Cn2c(C(=O)O)c(CNC3CCCC3)c3ccc(C)cc32)cc1	inactive
CCCCCC(=O)N1C[C@H](O)[C@@H](n2cc(COC(=O)c3ccccc3)nn2)C[C@@H]1c1ccc(C)cc1	inactive
CCOc1ccc(CCN2C(=O)C(=O)N([C@@H](CC(C)C)CN3CCC[C@H]3CN3C(=O)C(=O)NC[C@@H]3Cc3ccccc3)C[C@@H]2CC(C)C)cc1	inactive
CCc1ccc(-c2cc(C(=O)NN3CCN(C)CC3)c3ccccc3n2)cc1	inactive
COc1ccc(CN2CCC(C)(Oc3cccc(F)c3)C2)c2ccccc12 (stereo not drawn)	inactive
CC1(C)NC(=O)N(CC(=O)Nc2ccc(-c3ccccc3)cc2)C1=O	inactive
CCN1C(=O)[C@@H]2[C@@H]3CN(S(=O)(=O)c4ccccc4C)[C@@H](c4ccc(Cl)cc4)[C@@H]3C(=O)C[C@@H]2C1=O	inactive
COc1ccccc1N1CCN(C(=O)C2CCN(S(=O)(=O)c3c(C)noc3/C=C/c3ccc(C)cc3)CC2)CC1	inactive
O=C(NNC(=O)c1cc2c(s1)CCCC2)c1ccccc1	inactive
CC(C)CC(COCc1ccc(Cl)cc1)N1CCN(C(=O)c2ccc(C(F)(F)F)cc2)CCC1=O (stereo not drawn)	20.6 µM (active)
CC(C)Oc1ccc(CN2CCC2(C)C(=O)NCc2ccc(C(F)(F)F)cc2)cc1 (stereo not drawn)	inactive
CNC(=S)NNC(=O)c1sccc1OCc1ccccc1	inactive
Cc1ccc(C(=O)c2c(NC(=O)c3ccccc3)sc(C)c2C)cc1	9.2 µM (active)
NC(Cc1ccc(F)cc1)c1csc(Nc2nncc3ccccc23)n1 (stereo not drawn)	inactive
CNC(=O)C1CN(C(=O)c2cccc(S(=O)(=O)N3CCc4ccccc43)c2)c2ccccc2O1 (stereo not drawn)	inactive
CN(C)c1ccc(/C=C/C(=O)c2ccc(C(C)(C)C)cc2)cc1[N+](=O)[O-]	18.4 µM (active)
Cc1ccc(Nc2nnc(SCC(=O)c3cc4ccccc4o3)s2)cc1C	20.6 µM (active)
COc1ccc(C(=O)N(C)Cc2ccc(OC)c(OC)c2OC)cc1S(=O)(=O)N1CCOCC1	inactive
